# Source: the supplement of paper PMC4022240
# ± gives the standard deviation.
# T1: HaloTag-ATRX ADD domain (163-292)
# T1 chain: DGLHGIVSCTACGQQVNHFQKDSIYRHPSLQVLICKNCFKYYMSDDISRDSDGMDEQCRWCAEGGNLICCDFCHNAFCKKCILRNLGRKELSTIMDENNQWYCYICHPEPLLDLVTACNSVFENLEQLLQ
# Experiments:
# Experiment in all cases: peptide microarray binding signal (635 nm), min-max normalized on array (fraction of array maximum); higher = stronger binding
# Conditions in all cases: peptide region: H3 11-23
# [1] = biological target: T1, HaloTag-ATRX ADD domain (163-292)
# In short: (§1)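 Triplicate spots of histone 13-mer peptide–cellulose conjugates with a Cy3 tracer were printed on nitrocellulose and probed for 1 h at 4°C with biotin-labelled HaloTag reader fusions (10 nM to 1 μM) plus streptavidin-Alexa Fluor 647 or rabbit histone antibodies (1:10,000 to 1:2,000) plus anti-rabbit Alexa 647. An Axon GenePix 4000B read the 635 nm channel. Binding signal is the spot-triplicate mean intensity after min-max scaling within each library.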
# [2] = biological target: HaloTag-ING2 PHD (mouse Ing2 200-280)
# In short: as §1
# [3] = biological target: anti-H3K4me3 antibody ab8580
# In short: as §1
# [4] = biological target: anti-H3K9me3 antibody ab8898
# In short: as §1
# [5] = peptide modifications: H3K18me2, binder concentration: 1:2,000 dilution
# [6] = peptide modifications: H3K18me2, binder concentration: 1:10,000 dilution
# [7] = peptide modifications: H3R17me1 H3K18ac, binder concentration: 1:2,000 dilution
# [8] = peptide modifications: H3R17me1 H3K18ac, binder concentration: 1:10,000 dilution
# [9] = peptide modifications: H3R17me2a H3K18ac, binder concentration: 1:2,000 dilution
# [10] = peptide modifications: H3R17me2a H3K18ac, binder concentration: 1:10,000 dilution
# [11] = peptide modifications: H3R17cit, binder concentration: 1:2,000 dilution
# [12] = peptide modifications: H3R17cit, binder concentration: 1:10,000 dilution
# [13] = peptide modifications: H3K14me3 H3R17me2s, binder concentration: 1:2,000 dilution
# [14] = peptide modifications: H3K14me3 H3R17me2s, binder concentration: 1:10,000 dilution
# [15] = peptide modifications: H3K14me3 H3R17me2a, binder concentration: 1:2,000 dilution
# [16] = peptide modifications: H3K14me3 H3R17me2a, binder concentration: 1:10,000 dilution
# [17] = peptide modifications: H3R17cit H3K18me3, binder concentration: 1:2,000 dilution
# [18] = peptide modifications: H3R17cit H3K18me3, binder concentration: 1:10,000 dilution
# [19] = peptide modifications: H3R17me1 H3K18me3, binder concentration: 1:2,000 dilution
# [20] = peptide modifications: H3R17me1 H3K18me3, binder concentration: 1:10,000 dilution
# [21] = peptide modifications: H3R17me1 H3K18me1, binder concentration: 1:2,000 dilution
# [22] = peptide modifications: H3R17me1 H3K18me1, binder concentration: 1:10,000 dilution
# [23] = peptide modifications: H3R17cit H3K18me2, binder concentration: 1:2,000 dilution
# [24] = peptide modifications: H3R17cit H3K18me2, binder concentration: 1:10,000 dilution
binder,measurement,setting,value
TGGKAPRKQLATK [H3 11-23 T G G K A P R Kme2 Q L A T K],peptide microarray binding signal,"[1]; peptide modifications: H3K18me2, binder concentration: 50 nM",0.00558 ± 0.00014
same,peptide microarray binding signal,"[1]; peptide modifications: H3K18me2, binder concentration: 500 nM",0.0142 ± 0.0013
same,peptide microarray binding signal,"[2]; peptide modifications: H3K18me2, binder concentration: 10 nM",0.004595 ± 2.3e-05
same,peptide microarray binding signal,"[2]; peptide modifications: H3K18me2, binder concentration: 100 nM",0.0225 ± 0.0074
same,peptide microarray binding signal,[3]; [5],0.00421 ± 0.00019
same,peptide microarray binding signal,[3]; [6],0.001541 ± 1.5e-05
same,peptide microarray binding signal,[4]; [5],0.00397 ± 0.00076
same,peptide microarray binding signal,[4]; [6],0.00231 ± 4.2e-05
TGGKAPRKQLATK [H3 11-23 T G G K A P Rme Kac Q L A T K],peptide microarray binding signal,"[1]; peptide modifications: H3R17me1 H3K18ac, binder concentration: 50 nM",0.00715 ± 0.00026
same,peptide microarray binding signal,"[1]; peptide modifications: H3R17me1 H3K18ac, binder concentration: 500 nM",0.0141 ± 0.00063
same,peptide microarray binding signal,"[2]; peptide modifications: H3R17me1 H3K18ac, binder concentration: 10 nM",0.00931 ± 0.0014
same,peptide microarray binding signal,"[2]; peptide modifications: H3R17me1 H3K18ac, binder concentration: 100 nM",0.0197 ± 0.0049
same,peptide microarray binding signal,[3]; [7],0.00513 ± 0.00068
same,peptide microarray binding signal,[3]; [8],0.0149 ± 0.004
same,peptide microarray binding signal,[4]; [7],0.001208 ± 9.1e-06
same,peptide microarray binding signal,[4]; [8],0.00121 ± 3.2e-05
TGGKAPRKQLATK [H3 11-23 T G G K A P Rme2a Kac Q L A T K],peptide microarray binding signal,"[1]; peptide modifications: H3R17me2a H3K18ac, binder concentration: 50 nM",0.00671 ± 0.00026
same,peptide microarray binding signal,"[1]; peptide modifications: H3R17me2a H3K18ac, binder concentration: 500 nM",0.0144 ± 0.001
same,peptide microarray binding signal,"[2]; peptide modifications: H3R17me2a H3K18ac, binder concentration: 10 nM",0.00967 ± 0.00055
same,peptide microarray binding signal,"[2]; peptide modifications: H3R17me2a H3K18ac, binder concentration: 100 nM",0.0188 ± 0.0034
same,peptide microarray binding signal,[3]; [9],0.00549 ± 0.00049
same,peptide microarray binding signal,[3]; [10],0.0302 ± 0.033
same,peptide microarray binding signal,[4]; [9],0.00273 ± 0.00027
same,peptide microarray binding signal,[4]; [10],0.00427 ± 0.0013
TGGKAPRKQLATK [H3 11-23 T G G K A P Rcit K Q L A T K],peptide microarray binding signal,"[1]; peptide modifications: H3R17cit, binder concentration: 50 nM",0.00364 ± 6.7e-05
same,peptide microarray binding signal,"[1]; peptide modifications: H3R17cit, binder concentration: 500 nM",0.0192 ± 0.00046
same,peptide microarray binding signal,"[2]; peptide modifications: H3R17cit, binder concentration: 10 nM",0.00794 ± 0.00039
same,peptide microarray binding signal,"[2]; peptide modifications: H3R17cit, binder concentration: 100 nM",0.0168 ± 0.0043
same,peptide microarray binding signal,[3]; [11],0.000302 ± 4.1e-05
same,peptide microarray binding signal,[3]; [12],0.00148 ± 0.00015
same,peptide microarray binding signal,[4]; [11],0.00122 ± 4.2e-05
same,peptide microarray binding signal,[4]; [12],0.0015 ± 6.7e-05
TGGKAPRKQLATK [H3 11-23 T G G Kme3 A P Rme2s K Q L A T K],peptide microarray binding signal,"[1]; peptide modifications: H3K14me3 H3R17me2s, binder concentration: 50 nM",0.0074 ± 0.0004
same,peptide microarray binding signal,"[1]; peptide modifications: H3K14me3 H3R17me2s, binder concentration: 500 nM",0.0114 ± 0.00062
same,peptide microarray binding signal,"[2]; peptide modifications: H3K14me3 H3R17me2s, binder concentration: 10 nM",0.0227 ± 0.00044
same,peptide microarray binding signal,"[2]; peptide modifications: H3K14me3 H3R17me2s, binder concentration: 100 nM",0.0342 ± 0.0024
same,peptide microarray binding signal,[3]; [13],0.0208 ± 0.0037
same,peptide microarray binding signal,[3]; [14],0.0151 ± 0.00082
same,peptide microarray binding signal,[4]; [13],0.021 ± 0.0014
same,peptide microarray binding signal,[4]; [14],0.0116 ± 0.00028
TGGKAPRKQLATK [H3 11-23 T G G Kme3 A P Rme2a K Q L A T K],peptide microarray binding signal,"[1]; peptide modifications: H3K14me3 H3R17me2a, binder concentration: 50 nM",0.0192 ± 0.0025
same,peptide microarray binding signal,"[1]; peptide modifications: H3K14me3 H3R17me2a, binder concentration: 500 nM",0.027 ± 0.0031
same,peptide microarray binding signal,"[2]; peptide modifications: H3K14me3 H3R17me2a, binder concentration: 10 nM",0.0158 ± 0.0011
same,peptide microarray binding signal,"[2]; peptide modifications: H3K14me3 H3R17me2a, binder concentration: 100 nM",0.0298 ± 0.0018
same,peptide microarray binding signal,[3]; [15],0.0582 ± 0.0093
same,peptide microarray binding signal,[3]; [16],0.0419 ± 0.0073
same,peptide microarray binding signal,[4]; [15],0.133 ± 0.0046
same,peptide microarray binding signal,[4]; [16],0.0547 ± 0.0033
TGGKAPRKQLATK [H3 11-23 T G G K A P Rcit Kme3 Q L A T K],peptide microarray binding signal,"[1]; peptide modifications: H3R17cit H3K18me3, binder concentration: 50 nM",0.00592 ± 0.00019
same,peptide microarray binding signal,"[1]; peptide modifications: H3R17cit H3K18me3, binder concentration: 500 nM",0.012 ± 0.00018
same,peptide microarray binding signal,"[2]; peptide modifications: H3R17cit H3K18me3, binder concentration: 10 nM",0.0112 ± 0.0014
same,peptide microarray binding signal,"[2]; peptide modifications: H3R17cit H3K18me3, binder concentration: 100 nM",0.0317 ± 0.0063
same,peptide microarray binding signal,[3]; [17],0.728 ± 0.052
same,peptide microarray binding signal,[3]; [18],0.45 ± 0.036
same,peptide microarray binding signal,[4]; [17],0.0249 ± 0.0032
same,peptide microarray binding signal,[4]; [18],0.0125 ± 0.0016
TGGKAPRKQLATK [H3 11-23 T G G K A P Rme Kme3 Q L A T K],peptide microarray binding signal,"[1]; peptide modifications: H3R17me1 H3K18me3, binder concentration: 50 nM",0.0105 ± 0.00069
same,peptide microarray binding signal,"[1]; peptide modifications: H3R17me1 H3K18me3, binder concentration: 500 nM",0.0187 ± 0.002
same,peptide microarray binding signal,"[2]; peptide modifications: H3R17me1 H3K18me3, binder concentration: 10 nM",0.00901 ± 0.00033
same,peptide microarray binding signal,"[2]; peptide modifications: H3R17me1 H3K18me3, binder concentration: 100 nM",0.014 ± 0.0016
same,peptide microarray binding signal,[3]; [19],0.468 ± 0.19
same,peptide microarray binding signal,[3]; [20],0.29 ± 0.07
same,peptide microarray binding signal,[4]; [19],0.0548 ± 0.023
same,peptide microarray binding signal,[4]; [20],0.0168 ± 0.0037
TGGKAPRKQLATK [H3 11-23 T G G K A P Rme Kme Q L A T K],peptide microarray binding signal,"[1]; peptide modifications: H3R17me1 H3K18me1, binder concentration: 50 nM",0.009 ± 0.00036
same,peptide microarray binding signal,"[1]; peptide modifications: H3R17me1 H3K18me1, binder concentration: 500 nM",0.018 ± 0.0028
same,peptide microarray binding signal,"[2]; peptide modifications: H3R17me1 H3K18me1, binder concentration: 10 nM",0.0114 ± 0.001
same,peptide microarray binding signal,"[2]; peptide modifications: H3R17me1 H3K18me1, binder concentration: 100 nM",0.0208 ± 0.0062
same,peptide microarray binding signal,[3]; [21],0.00808 ± 0.0017
same,peptide microarray binding signal,[3]; [22],0.00622 ± 0.0014
same,peptide microarray binding signal,[4]; [21],0.0021 ± 0.00037
same,peptide microarray binding signal,[4]; [22],0.00161 ± 4.1e-05
TGGKAPRKQLATK [H3 11-23 T G G K A P Rcit Kme2 Q L A T K],peptide microarray binding signal,"[1]; peptide modifications: H3R17cit H3K18me2, binder concentration: 50 nM",0.00542 ± 6.7e-05
same,peptide microarray binding signal,"[1]; peptide modifications: H3R17cit H3K18me2, binder concentration: 500 nM",0.0117 ± 0.00022
same,peptide microarray binding signal,"[2]; peptide modifications: H3R17cit H3K18me2, binder concentration: 10 nM",0.00806 ± 0.00083
same,peptide microarray binding signal,"[2]; peptide modifications: H3R17cit H3K18me2, binder concentration: 100 nM",0.0217 ± 0.0032
same,peptide microarray binding signal,[3]; [23],0.0091 ± 0.0018
same,peptide microarray binding signal,[3]; [24],0.00548 ± 0.00043
same,peptide microarray binding signal,[4]; [23],0.000921 ± 7.2e-05
same,peptide microarray binding signal,[4]; [24],0.000865 ± 2.4e-05
